Results taken from PubChem BioAssay (NCI).
Where “and” joins values, the source holds several entries; their conditions need not be identical. Equal entries are not always repeated. Compounds without any hit were thinned out: in the full panel of roughly 83,000, 20% have a hit.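 Negative percent growth values reflect cell death: -40 means 40% of the cells present at the start died, and -100 means all died.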 Calls of active or inactive are those of the source. Rule for the calls: active = growth percent below 10; inactive = the rest.

Tests used:
Assay in all cases: NCI-60 one-dose screen, 48 h (100 = growth as untreated, 0 = no growth, -100 = all killed)
Conditions in all cases: 10 µM unless noted
[1] = test system: NCI-H23 lung
[2] = test system: NCI-H226 lung
[3] = test system: NCI-H322M lung
[4] = test system: HOP-62 NSCLC
[5] = test system: NCI-H460 lung
[6] = test system: HOP-92 NSCLC
[7] = test system: NCI-H522 lung
[8] = test system: A549/ATCC NSCLC
[9] = test system: 786-0 renal
[10] = test system: COLO 205 colon
[11] = test system: DU-145 prostate
[12] = test system: K-562 leukemia
[13] = test system: MALME-3M melanoma
[14] = test system: MDA-MB-231 breast
[15] = test system: RXF 393 renal
[16] = test system: SF-268 CNS
[17] = test system: SF-295 CNS
[18] = test system: SF-539 CNS
[19] = test system: UACC-257 melanoma
[20] = test system: M14 melanoma

Structure (SMILES) | growth [1] | growth [2] | growth [3] | growth [4] | growth [5] | growth [6] | growth [7] | growth [8] | growth [9] | growth [10] | growth [11] | growth [12] | growth [13] | growth [14] | growth [15] | growth [16] | growth [17] | growth [18] | growth [19] | growth [20]
O=C1c2cccnc2-c2ncccc21 | 105% [100 µM] (inactive) | 90% [100 µM] (inactive) | 101% [100 µM] (inactive) | 96.9% [100 µM] (inactive) | 111% [100 µM] (inactive) | 96.7% [100 µM] (inactive) | 104% [100 µM] (inactive) | 97.7% [100 µM] (inactive) | 93.1% [100 µM] (inactive) | 123% [100 µM] (inactive) | 112% [100 µM] (inactive) | 115% [100 µM] (inactive) | 103% [100 µM] (inactive) | 118% [100 µM] (inactive) | 109% [100 µM] (inactive) | 106% [100 µM] (inactive) | 103% [100 µM] (inactive) | 104% [100 µM] (inactive) | 98% [100 µM] (inactive) | 104% [100 µM] (inactive)
O=[N+]([O-])c1ccc(N/N=C/C2CCCCCC2)c([N+](=O)[O-])c1 | 99.9% (inactive) | 101% (inactive) | 78.8% (inactive) | 97% (inactive) | 94.6% (inactive) | 82.6% (inactive) | 78.5% (inactive) | 79.9% (inactive) | 96.7% (inactive) | 94.6% (inactive) | 92% (inactive) | 83.4% (inactive) | 98% (inactive) | 81.8% (inactive) | 98% (inactive) | 87.4% (inactive) | 98.1% (inactive) | 99.8% (inactive) | 96.5% (inactive) | 85.1% (inactive)
CN1C2C=CC(=O)C1C1C(=O)N(c3ccccc3)C(=O)C12 (centres undefined) | 96.7% (inactive) | 105% (inactive) | 98.4% (inactive) | 91.2% (inactive) | 80.6% (inactive) | 32.3% (inactive) | -8.8% (active) | 106% (inactive) | 93.5% (inactive) | 99.9% (inactive) | 37.3% (inactive) | 40.8% (inactive) | 82.5% (inactive) | 93.9% (inactive) | 59.1% (inactive) | 74.1% (inactive) | 99% (inactive) | 66.5% (inactive) | 81.8% (inactive) | 105% (inactive)
Cc1cc2nc3ccc(=[N+](C)C)cc-3sc2cc1N | 21.7% (inactive) | 43.3% (inactive) and 58.9% (inactive) | 22.6% (inactive) and 38.3% (inactive) | 0.425% (active) and 42.7% (inactive) | 6.67% (active) and 7.84% (active) | 43.1% (inactive) and 8.68% (active) | -55.4% (active) and 13% (inactive) | 6.81% (active) and 7.05% (active) | 39.4% (inactive) and 35.9% (inactive) | -68.6% (active) and -23.5% (active) | 3.25% (active) and -41.6% (active) | 7.3% (active) | -47.8% (active) and -3.68% (active) | -18.8% (active) and -10.4% (active) | 51.6% (inactive) and 36% (inactive) | -8.64% (active) and -29.4% (active) | 4.64% (active) and 15.1% (inactive) | -39.6% (active) and 3.1% (active) | 24.9% (inactive) and 61.4% (inactive) | -26.3% (active) and 8.5% (active)
CCOC(C)=N | 105% (inactive) | 112% (inactive) | 146% (inactive) | 101% (inactive) | 114% (inactive) | 89.7% (inactive) | 87.3% (inactive) | 101% (inactive) | 100% (inactive) | 122% (inactive) | 118% (inactive) | 102% (inactive) | 177% (inactive) | 106% (inactive) | 114% (inactive) | 106% (inactive) | 121% (inactive) | 106% (inactive) | 104% (inactive) | 97.5% (inactive)
CCOP(C)(=O)/C(Cc1ccc(OC)c(OC)c1)=N\O (centres undefined) | 97.1% (inactive) | 96% (inactive) | 90.5% (inactive) | 98.7% (inactive) | 105% (inactive) | 100% (inactive) | 102% (inactive) | 108% (inactive) | 103% (inactive) | 112% (inactive) | 116% (inactive) | 101% (inactive) | 98.5% (inactive) | 109% (inactive) | 113% (inactive) | 102% (inactive) | 100% (inactive) | 100% (inactive) | 113% (inactive) | 108% (inactive)
CNc1ccc(O)cc1 | 114% (inactive) and 104% (inactive) | 85.2% (inactive) and 93.6% (inactive) | 122% (inactive) and 98.3% (inactive) | 104% (inactive) | 105% (inactive) and 115% (inactive) | 102% (inactive) | 96.3% (inactive) and 93% (inactive) | 104% (inactive) and 114% (inactive) | 109% (inactive) and 106% (inactive) | 132% (inactive) and 117% (inactive) | 121% (inactive) and 113% (inactive) | 104% (inactive) and 118% (inactive) | 110% (inactive) and 107% (inactive) | 104% (inactive) and 98.9% (inactive) | 95.6% (inactive) and 114% (inactive) | 121% (inactive) and 113% (inactive) | 101% (inactive) | 104% (inactive) and 107% (inactive) | 91.5% (inactive) and 115% (inactive) | 118% (inactive) and 113% (inactive)
CCOC(=O)NC(N)=O | 103% (inactive) and 99% (inactive) | 99.8% (inactive) and 96.5% (inactive) | 93% (inactive) and 105% (inactive) | 88.5% (inactive) and 111% (inactive) | 105% (inactive) and 104% (inactive) | 102% (inactive) | 89.4% (inactive) and 103% (inactive) | 104% (inactive) and 107% (inactive) | 97.3% (inactive) and 101% (inactive) | 110% (inactive) and 118% (inactive) | 111% (inactive) and 119% (inactive) | 90.7% (inactive) and 110% (inactive) | 93.3% (inactive) | 118% (inactive) and 102% (inactive) | 114% (inactive) | 106% (inactive) and 119% (inactive) | 99.9% (inactive) and 93.2% (inactive) | 95.6% (inactive) and 99.2% (inactive) | 94% (inactive) and 97.1% (inactive) | 101% (inactive)
NNc1ncnc2cccc(Cl)c12 | 99.9% (inactive) | 93.1% (inactive) | 101% (inactive) | 95.3% (inactive) | 113% (inactive) | 79.7% (inactive) | 84.8% (inactive) | 81.1% (inactive) | 105% (inactive) | 104% (inactive) | 112% (inactive) | 99.4% (inactive) | 99% (inactive) | 105% (inactive) | 103% (inactive) | 107% (inactive) | 98.7% (inactive) | 97.2% (inactive) | 88.2% (inactive) | 104% (inactive)
CN(C)c1ccc(C(=N)c2ccc(N(C)C)cc2)cc1 | 56.4% (inactive) and 41.9% (inactive) | 74.5% (inactive) and 47.3% (inactive) | 58.1% (inactive) and 60.9% (inactive) | 26.3% (inactive) and 37.2% (inactive) | 9.11% (active) and 15.7% (inactive) | 32.5% (inactive) and 27.5% (inactive) | -23.9% (active) and 17.8% (inactive) | 32% (inactive) and 24.2% (inactive) | 47.4% (inactive) and 40.2% (inactive) | 17.5% (inactive) and 13.2% (inactive) | 42.3% (inactive) and 56.5% (inactive) | 12.8% (inactive) and 7.8% (active) | 61.6% (inactive) | 53.9% (inactive) and 35.9% (inactive) | 49.6% (inactive) and 39.6% (inactive) | 44.5% (inactive) and 53.6% (inactive) | 26.7% (inactive) and 12.1% (inactive) | 41.1% (inactive) and 34.6% (inactive) | 38.2% (inactive) and 51.7% (inactive) | 2.95% (active)
Nc1nc(-c2ccccn2)cc(-c2cc(-c3ccccn3)nc(N)n2)n1 | 103% (inactive) | 96.1% (inactive) | 94.3% (inactive) | 119% (inactive) | 134% (inactive) | 103% (inactive) | 107% (inactive) | 117% (inactive) | 112% (inactive) | 118% (inactive) | 119% (inactive) | 114% (inactive) | 109% (inactive) | 102% (inactive) | 105% (inactive) | 106% (inactive) | 102% (inactive) | 103% (inactive) | 112% (inactive) | 100% (inactive)
Cc1cc(=NO)cc(C)n1O | 109% (inactive) | 114% (inactive) | 94.3% (inactive) | 100% (inactive) | 107% (inactive) | 111% (inactive) | 120% (inactive) | 113% (inactive) | 107% (inactive) | – | 101% (inactive) | 96.8% (inactive) | 112% (inactive) | 118% (inactive) | 123% (inactive) | 99.2% (inactive) | 94.4% (inactive) | 104% (inactive) | 112% (inactive) | 108% (inactive)
